Compound activity as filed in PubChem BioAssay.
Hits are enriched below; roughly 2.5% of the tested compounds scored in any of these assays.
D2 PAM-1 – D2 dopamine receptor (human) potentiation; AID 485347; potentiation, % at 10 µM; 0.34% of 340,000 active; P14416; HEK293 T-REx D2, calcium flux, EC20 dopamine potentiation;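 active = potentiation over 3 SD above the plate norm, cut at about 30% in these data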; also: 0% is about no effect
Target sequence (P14416 whole entry, looked up): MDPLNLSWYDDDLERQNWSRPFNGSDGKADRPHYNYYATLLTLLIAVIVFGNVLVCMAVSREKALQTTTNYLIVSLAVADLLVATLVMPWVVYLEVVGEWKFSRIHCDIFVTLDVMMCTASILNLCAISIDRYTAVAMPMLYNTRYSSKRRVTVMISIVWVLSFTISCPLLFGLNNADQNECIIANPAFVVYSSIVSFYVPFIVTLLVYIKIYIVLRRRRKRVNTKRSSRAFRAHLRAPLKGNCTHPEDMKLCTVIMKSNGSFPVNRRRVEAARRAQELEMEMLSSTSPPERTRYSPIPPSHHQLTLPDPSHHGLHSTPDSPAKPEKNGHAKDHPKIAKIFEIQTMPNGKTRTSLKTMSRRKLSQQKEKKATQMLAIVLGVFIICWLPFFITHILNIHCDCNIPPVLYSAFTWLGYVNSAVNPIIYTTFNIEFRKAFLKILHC
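Primary screen. Calcium kinetics in induced HEK293 T-REx D2 cells: compound pre-addition 180 s, EC20 dopamine, 180 s more.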
D2 antag – antagonists of human D2 dopamine receptor | 2% of 340,000 active | HEK293 TREx D2 cells, calcium flux, dopamine EC80 | P14416 | inhibition, % at 10 µM; in the data active = inhibition above about 30%; inactive = below that, where a call was filed; also: 0% is about no effect
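HEK293 T-REx D2 cells, tet-induced, calcium dye no-wash. Cpd pintool add, 180 s kinetic, then EC80 DA, 180 s kinetic. Ca flux read.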
D2 ag-1 – activates the human D2 dopamine receptor; P14416; DiscoveRx PathHunter D2 beta-arrestin, luminescence, 90 min; 100% = 57 uM dopamine signal; activation, % (concentration not given with the values); 0.084% of 360,000 active; AID 624465; in the data active = activation above about 40%; inconclusive = between about 15% and that limit
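Agonist mode: compounds alone added to overnight-plated D2 PathHunter cells for 90 min at 37 C, with 57 uM final dopamine (EC100) defining full response. Beta-arrestin recruitment detected by chemiluminescent reagent, read after 1 h at ambient temperature.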
Anesthetic bind – candidate novel general anesthetic via apoferritin binding | P02791 | apoferritin/1-aminoanthracene competitive binding, fluorescence | Potency, µM (titrated, usually from 77.5 µM), for inactives: at the top dose activity change, negative = displacement, usual class: inhibitors | 0.074% of 350,000 active; active = well fitted inhibition curve with a large enough effect; inconclusive = small, poorly fitted or top-dose-only effect; inactive = no such curve, though single readings can be large or run the other way; also: potency is read from the fitted curve at half-maximal effect; % is scaled to controls: 0 for no effect and ±100 for the full control effect; nearly all actives have a fitted effect of over 20% in size
Target sequence (P02791 2-175 limits assumed): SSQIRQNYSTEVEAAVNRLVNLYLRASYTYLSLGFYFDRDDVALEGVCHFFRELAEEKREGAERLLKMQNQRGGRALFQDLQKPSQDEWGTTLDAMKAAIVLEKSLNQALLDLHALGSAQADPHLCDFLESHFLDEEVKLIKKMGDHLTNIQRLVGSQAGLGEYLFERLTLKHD
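In PBS, apoferritin at 10 uM is loaded with 1-AMA from a 50% saturated solution. After 10 min of compound exposure at ambient temperature, reduced 535 nm fluorescence indicates probe displacement.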
D2 ag-2 – agonists of human D2 dopamine receptor; P14416; HEK293 T-REx D2 cells, calcium flux agonist mode; activation, % at 2 µM; 0.53% of 340,000 active;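 active = activation over 3 SD above normal in the single-dose calcium agonist read, cut at about 30% in these data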; also: 0% is about no effect
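Calcium-flux readout, 1 cycle/sec over 180 s following compound pin transfer, in inducible HEK293 Trex D2 cells (force-coupled); dopamine controls included. Positive calcium responses during this window marked compounds as potential agonists.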
D2 PAM-2 – potentiates the human D2 dopamine receptor allosterically; P14416; DiscoveRx D2 beta-arrestin cells, luminescence, 90 min; 100% = 57 uM dopamine signal; potentiation, % (concentration not given with the values); 0.23% of 360,000 active; in the data active = potentiation above about 50%; inconclusive = mostly about 30% to 49%
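PathHunter D2 cells, attached overnight at 37 deg C, received compound in DMSO plus dopamine at EC20 (50 nM final) for 90 min at 37 deg C. Beta-arrestin recruitment was read as luminescence after 1 h with detection reagent at ambient temperature.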
* marks the source's active call; other numbers are inactive results; i = inactive; ? = inconclusive; . = not tested or not shown; [ ] = dose if it differs, or a comment.

SMILES	D2 PAM-1	D2 antag	D2 ag-1	Anesthetic bind	D2 ag-2	D2 PAM-2
COc1ccc(CNC(=O)CCCn2nc([N+](=O)[O-])cc2C)cc1	6.5	6.7	-7.0	-7.5%	0.2	-11.6
Cc1cc(C)cc(OCc2cc(=O)n3c(-c4ccccc4)csc3n2)c1	1.5	.	.	-6.1%	0.8	.
Cc1ccc2[nH]c3c(c2c1)CNCC3	-7.0	2.8	0.0	-0.3%	0.8	-22.2
Cc1cc(NC(=O)CN(c2cccc(C)c2C)S(=O)(=O)c2ccccc2)ccc1Br	-0.2	.	.	44.5%	1.2	.
CCc1ccc(OCC(=O)OCC(=O)c2ccc3c(c2)NC(=O)CO3)cc1	-4.6	2.5	1.7	?	0.0	-14.7
COc1cc(C2c3cc4c(cc3C(O)C3COCC23)OCO4)cc(OC)c1OC (configuration not stated)	.	.	5.6	.	.	1.2
COC(=O)CNc1nc(-c2ccncc2)nc2ccccc12	3.2	-2.6	2.6	-9.0%	-0.4	1.2
O=C(NCCc1c[nH]c2ccccc12)C1Cc2ccccc2CN1C(=O)c1ccco1 (configuration not stated)	6.6	-6.2	0.0	-15.3%	-0.4	3.4
CCc1cc(=O)oc2c(CN3CCN(C)CC3)c(O)c(Cl)cc12	34.9*	2.0	3.6	i	-0.1	7.8
O=C(CCC1CCCN(C(=O)c2ccncc2)C1)NCc1ccc(F)c(F)c1 (configuration not stated)	-4.0	5.3	1.4	-4.1%	-0.4	-1.9
CCOC(=O)/C(=C\C=C1/Sc2cc(OCC)c(OCC)cc2N1CC)C(C)=O	-10.6	65.5*	0.1	-2.5%	100.0*	-9.2
O=C(COC(=O)/C=C/C(=O)N1CCN(c2ccccc2)CC1)NC(c1ccccc1)c1ccccc1	-8.0	69.1*	-2.6	-12.2%	-0.4	-1.3
O=C(NCCC1=CCCCC1)C1CCN(c2nnc(-n3cccc3)s2)CC1	-8.1	47.8*	-3.8	-0.7%	0.1	-1.2
Cn1nnnc1SCC(=O)N1CCc2ccccc21	-0.8	3.3	-1.4	-10.5%	0.3	-7.0
Cn1c(N2CCN(c3ccccn3)CC2)nc2c1c(=O)n(Cc1ccccc1Cl)c(=O)n2C	.	.	-1.8	.	.	-16.0
COc1ccc(Cc2nnc(NC(=O)c3c(-c4ccccc4)noc3C)s2)cc1OC	3.4	3.1	.	0.4%	2.0	.
CCOC(=O)Cn1nc(-c2ccccc2)c2ccccc2c1=O	-4.0	-2.8	-0.9	-6.0%	-0.8	-11.5
CCCCN(C)CCNC(=S)Nc1ccc2nc(N3CCN(CC)CC3)cc(C)c2c1	-23.0	-22.8	-3.5	0.9%	2.5	-13.0
CCC(C)NS(=O)(=O)c1ccc(OCC(=O)Nc2ccc3c(c2)OCCO3)cc1 (configuration not stated)	47.8*	5.7	-1.1	?	0.2	-0.7
COc1ccc(/C=C2\N=C(SC)NC2=O)cc1	31.5*	3.5	-4.4	-16.9%	0.2	-2.1
N/C(Cc1ccccc1)=N\OC(=O)c1cccc2ccccc12	-4.6	-35.5	9.0	?	37.0*	?
COc1ccc(Cl)cc1N(C(=O)c1ccco1)C(C(=O)NC1CCCC1)c1cccnc1 (configuration not stated)	-2.8	3.6	-5.1	-6.6%	-2.2	-9.9
O=C(COC(=O)c1ccc2[nH]c3c(c2c1)CCCC3)Nc1ccccc1Cl	6.9	0.0	-2.2	-2.6%	-0.7	-5.5
COc1ccc(CN2CCN(C(=O)c3cccs3)CC2)cc1	-23.1	94.5*	8.6	-9.5%	80.9*	5.3
COc1cc(Cl)c(C)cc1NC(=O)COC(=O)C1=COCCO1	-9.0	31.6*	-4.6	.	-0.6	-6.4
SMILES	D2 PAM-1	D2 antag	D2 ag-1	Anesthetic bind	D2 ag-2	D2 PAM-2
Cc1ccc(NC(=O)COC(=O)Cn2nc(-c3ccc(F)cc3)oc2=O)cc1C	.	.	0.5	.	.	-6.7
N#Cc1cnc(SCC(=O)Nc2ccccc2C(F)(F)F)nc1N	-0.7	32.0*	-0.3	-5.3%	1.3	-7.4
Nc1ccc(C23CC4CC(CC(C4)C2)C3)cc1	1.4	1.3	-2.3	8.91µM*	2.2	-4.8
O=C1CSC(c2cccc([N+](=O)[O-])c2)N1Cc1ccccc1 (configuration not stated)	-9.8	30.3*	7.3	-21.5%	-0.6	-2.9
Cc1ccc(OC(=O)N2CCOCC2)cc1	-1.3	-3.8	-4.1	-7.0%	0.6	2.0
CN(c1ccccc1C(=O)N1CCN(c2ccccc2F)CC1)S(=O)(=O)c1ccccc1	2.2	-0.1	-1.6	7.8%	2.1	-0.7
Cc1cccnc1NC(=O)CCc1c[nH]c2ccccc12	5.1	31.2*	0.9	-14.5%	0.4	1.0
CN1CCN(C(=O)c2ccccc2NC(=O)c2cccs2)CC1	4.5	36.5*	-2.9	-9.9%	0.8	5.0
CCN(CC)c1ccc(/C=N/NC(=O)CNC(=O)c2ccc3c(c2)OCCO3)cc1	-19.2	33.0*	-8.3	31.4%	-0.4	-17.9
O=c1oc2cc(O)ccc2cc1-c1nc2c(s1)CCc1ccccc1-2	-23.6	80.2*	0.8	149.3%	141.0*	15.2
CCc1nc2c(c(=O)c3ccccc3n2C)c(=O)n1C1CCCCCC1	-9.8	24.8	-1.0	-10.0%	58.5*	-13.1
CCOC(=O)C1=C(CS(=O)(=O)c2ccccc2)NC(=O)NC1c1ccccc1OCC (configuration not stated)	-11.8	36.1*	-1.6	-11.9%	0.3	-2.7
COc1ccc(NS(=O)(=O)c2ccc(C)c(NC(=O)NC3CCCCC3)c2)cc1	-21.1	33.5*	4.0	?	-0.9	-16.4
CCc1noc(C)c1C(=O)N1CCN(S(=O)(=O)c2ccc(Cl)cc2)CC1	1.9	-39.4	-6.3	.	0.5	-2.3
C=CCNC(=O)c1ccccc1Cl	-1.5	40.2*	0.4	-10.1%	0.5	-6.1
CCN(CC)c1ccc(/C=C2\C(=N)N3N=C(CC(=O)N4CCOCC4)SC3=NC2=O)cc1	-5.4	8.4	-1.1	-2.9%	33.4*	-1.8
O=c1cc(/C=C/c2ccccc2)oc2c1ccc1ccccc12	-14.6	9.7	-7.0	3.8%	-0.7	-1.3
CCOC(=O)CN1C(=O)C(Sc2n[nH]c(-c3cccc(C)c3)n2)CCc2ccccc21 (configuration not stated)	-22.1	-13.4	-0.1	4.4%	-0.5	-21.9
O=C(O)c1cccnc1C(=O)N1CCc2c([nH]c3ccccc23)C1C(F)(F)F (configuration not stated)	6.0	-15.9	4.2	7.4%	-2.3	-51.7
O=C(NCc1ccccc1)C1CCN(C(=O)NCc2ccccc2)CC1	-4.3	0.3	0.3	-7.6%	0.1	0.8
